# From PubChem BioAssay AID1159580 (chemical genetic matrix, 2015)
# The whole screen tested about 5,500 compounds, of which about 2,000 (36%) were called active. Another 18% or so got no clear call; they are omitted. The list shows a part of the results. A number with no mark means an inactive call. Cut-off read from the data, not from the text of the source: active = normalized growth mostly below about 0.91 (no sharp cut-off); inconclusive = no clear call, values can overlap the other calls; inactive = mostly above about 0.92.
# Test: chemical genetic growth profiling, strain panel (AID 1159580);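 note: tested at 20 µM; growth read once vehicle control cultures reached saturation at 30 °C; 1 = growth at the plate median or of vehicle wells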
# Conditions: growth OD
smiles,measurement,setting,value
CC[n+]1c(-c2ccccc2)c2cc(N)ccc2c2ccc(N)cc21,normalized growth,"S. cerevisiae deletion strains, locus YJR075W, strain HOC1, stronger effect = lower value",0.665 (active)
same,normalized growth,"S. cerevisiae deletion strains, locus YKL009W, strain mrt4, stronger effect = lower value",0.867 (active)
same,normalized growth,"S. cerevisiae deletion strains, locus YKL068W, stronger effect = lower value",0.881 (active)
same,normalized growth,"S. cerevisiae deletion strains, locus YKL085W, strain MDH1 (second series), stronger effect = lower value",0.882 (active)
same,normalized growth,"S. cerevisiae deletion strains, locus YKL085W, strain MDH1, stronger effect = lower value",0.882 (active)
same,normalized growth,"S. cerevisiae deletion strains, locus YKL160W, strain elf1, stronger effect = lower value",0.973
same,normalized growth,"S. cerevisiae deletion strains, locus YKL190W, strain CNB1, stronger effect = lower value",0.857 (active)
same,normalized growth,"S. cerevisiae deletion strains, locus YKR001C, strain vps1, stronger effect = lower value",0.929
same,normalized growth,"S. cerevisiae deletion strains, locus YKR026C, strain gcn3, stronger effect = lower value",0.955
same,normalized growth,"S. cerevisiae deletion strains, locus YKR091W, strain srl3, stronger effect = lower value",0.97
same,normalized growth,"S. cerevisiae deletion strains, locus YLL001W, strain dnm1, stronger effect = lower value",0.95
same,normalized growth,"S. cerevisiae deletion strains, locus YLL026W, stronger effect = lower value",0.97
same,normalized growth,"S. cerevisiae deletion strains, locus YLL041C, strain sdh2, stronger effect = lower value",0.972
same,normalized growth,"S. cerevisiae deletion strains, locus YLR027C, strain aat2, stronger effect = lower value",0.979
same,normalized growth,"S. cerevisiae deletion strains, locus YLR039C, strain RIC1, stronger effect = lower value",0.771
same,normalized growth,"S. cerevisiae deletion strains, locus YLR058C, strain SHM2, stronger effect = lower value",0.847 (active)
same,normalized growth,"S. cerevisiae deletion strains, locus YLR102C, strain apc9, stronger effect = lower value",0.942
same,normalized growth,"S. cerevisiae deletion strains, locus YLR113W, strain HOG1, stronger effect = lower value",0.831 (active)
same,normalized growth,"S. cerevisiae deletion strains, locus YLR221C, strain rsa3, stronger effect = lower value",0.936
same,normalized growth,"S. cerevisiae deletion strains, locus YLR258W, strain gsy2, stronger effect = lower value",0.968
same,normalized growth,"S. cerevisiae deletion strains, locus YLR262C, strain YPT6 (second series), stronger effect = lower value",1.01
same,normalized growth,"S. cerevisiae deletion strains, locus YLR262C, strain YPT6, stronger effect = lower value",0.755
same,normalized growth,"S. cerevisiae deletion strains, locus YLR268W, strain sec22, stronger effect = lower value",0.777 (active)
same,normalized growth,"S. cerevisiae deletion strains, locus YLR320W, strain mms22, stronger effect = lower value",0.872 (active)
same,normalized growth,"S. cerevisiae deletion strains, locus YLR330W, strain CHS5, stronger effect = lower value",0.886 (active)
same,normalized growth,"S. cerevisiae deletion strains, locus YLR342W, strain FKS1 (second series), stronger effect = lower value",0.86
same,normalized growth,"S. cerevisiae deletion strains, locus YLR342W, strain FKS1, stronger effect = lower value",0.987
same,normalized growth,"S. cerevisiae deletion strains, locus YLR357W, strain rsc2, stronger effect = lower value",1.04
same,normalized growth,"S. cerevisiae deletion strains, locus YLR370C, strain arc18, stronger effect = lower value",0.955
same,normalized growth,"S. cerevisiae deletion strains, locus YLR371W, strain rom2, stronger effect = lower value",0.917
same,normalized growth,"S. cerevisiae deletion strains, locus YLR384C, strain iki3, stronger effect = lower value",0.966
same,normalized growth,"S. cerevisiae deletion strains, locus YLR418C, strain cdc73, stronger effect = lower value",0.881
same,normalized growth,"S. cerevisiae deletion strains, locus YML016C, strain PPZ1, stronger effect = lower value",0.885 (active)
same,normalized growth,"S. cerevisiae deletion strains, locus YML032C, strain rad52, stronger effect = lower value",0.425 (active)
same,normalized growth,"S. cerevisiae deletion strains, locus YML120C, strain ndi1, stronger effect = lower value",0.96
same,normalized growth,"S. cerevisiae deletion strains, locus YML124C, strain tub3, stronger effect = lower value",0.932 (active)
same,normalized growth,"S. cerevisiae deletion strains, locus YMR058W, strain fet3, stronger effect = lower value",0.973
same,normalized growth,"S. cerevisiae deletion strains, locus YMR078C, strain ctf18, stronger effect = lower value",0.814 (active)
same,normalized growth,"S. cerevisiae deletion strains, locus YMR125W, strain sto1, stronger effect = lower value",0.98
same,normalized growth,"S. cerevisiae deletion strains, locus YMR129W, stronger effect = lower value",0.969
same,normalized growth,"S. cerevisiae deletion strains, locus YMR205C, strain PFK2, stronger effect = lower value",0.831 (active)
same,normalized growth,"S. cerevisiae deletion strains, locus YMR223W, strain ubp8, stronger effect = lower value",0.825 (active)
same,normalized growth,"S. cerevisiae deletion strains, locus YMR231W, strain pep5, stronger effect = lower value",0.986
same,normalized growth,"S. cerevisiae deletion strains, locus YMR307W, strain GAS1, stronger effect = lower value",0.714
same,normalized growth,"S. cerevisiae deletion strains, locus YNL067W, strain RPL9B, stronger effect = lower value",0.805 (active)
same,normalized growth,"S. cerevisiae deletion strains, locus YNL071W, strain lat1, stronger effect = lower value",0.868 (active)
same,normalized growth,"S. cerevisiae deletion strains, locus YNL153C, strain GIM3, stronger effect = lower value",0.888
same,normalized growth,"S. cerevisiae deletion strains, locus YNL183C, strain NPR1, stronger effect = lower value",0.878
same,normalized growth,"S. cerevisiae deletion strains, locus YNL209W, strain ssb2, stronger effect = lower value",0.96
same,normalized growth,"S. cerevisiae deletion strains, locus YNL233W, strain BNI4, stronger effect = lower value",0.841 (active)
same,normalized growth,"S. cerevisiae deletion strains, locus YNL248C, strain rpa49, stronger effect = lower value",0.858 (active)
same,normalized growth,"S. cerevisiae deletion strains, locus YNL250W, strain rad50, stronger effect = lower value",0.662 (active)
same,normalized growth,"S. cerevisiae deletion strains, locus YNL271C, strain bni1, stronger effect = lower value",0.909 (active)
same,normalized growth,"S. cerevisiae deletion strains, locus YNL298W, strain CLA4, stronger effect = lower value",0.881 (active)
same,normalized growth,"S. cerevisiae deletion strains, locus YNL307C, strain MCK1, stronger effect = lower value",0.855 (active)
same,normalized growth,"S. cerevisiae deletion strains, locus YNL322C, strain KRE1 (second series), stronger effect = lower value",0.919
same,normalized growth,"S. cerevisiae deletion strains, locus YNR049C, strain mso1, stronger effect = lower value",0.962
same,normalized growth,"S. cerevisiae deletion strains, locus YNR052C, strain pop2, stronger effect = lower value",0.885 (active)
same,normalized growth,"S. cerevisiae deletion strains, locus YOL006C, strain TOP1, stronger effect = lower value",0.64
same,normalized growth,"S. cerevisiae deletion strains, locus YOL012C, strain htz1",0.55
same,normalized growth,"S. cerevisiae deletion strains, locus YOL147C, strain pex11, stronger effect = lower value",0.898 (active)
same,normalized growth,"S. cerevisiae deletion strains, locus YOR001W, strain rrp6, stronger effect = lower value",0.857 (active)
same,normalized growth,"S. cerevisiae deletion strains, locus YOR061W, strain CKA2, stronger effect = lower value",0.876 (active)
same,normalized growth,"S. cerevisiae deletion strains, locus YOR069W, strain VPS5, stronger effect = lower value",0.891 (active)
same,normalized growth,"S. cerevisiae deletion strains, locus YOR070C, strain gyp1, stronger effect = lower value",0.967
same,normalized growth,"S. cerevisiae deletion strains, locus YOR080W, strain dia2, stronger effect = lower value",0.988
same,normalized growth,"S. cerevisiae deletion strains, locus YOR083W, strain WHI5, stronger effect = lower value",0.948
same,normalized growth,"S. cerevisiae deletion strains, locus YOR106W, strain vam3, stronger effect = lower value",0.966
same,normalized growth,"S. cerevisiae deletion strains, locus YOR136W, strain idh2, stronger effect = lower value",0.964
same,normalized growth,"S. cerevisiae deletion strains, locus YOR144C, strain elg1, stronger effect = lower value",0.906 (active)
same,normalized growth,"S. cerevisiae deletion strains, locus YOR184W, strain ser1, stronger effect = lower value",0.73 (active)
same,normalized growth,"S. cerevisiae deletion strains, locus YOR231W, strain MKK1, stronger effect = lower value",0.898
same,normalized growth,"S. cerevisiae deletion strains, locus YOR265W, strain rbl2, stronger effect = lower value",0.974
same,normalized growth,"S. cerevisiae deletion strains, locus YOR270C, strain vph1, stronger effect = lower value",0.856
same,normalized growth,"S. cerevisiae deletion strains, locus YOR290C, strain snf2, stronger effect = lower value",0.937
same,normalized growth,"S. cerevisiae deletion strains, locus YOR316C, strain cot1, stronger effect = lower value",0.933
same,normalized growth,"S. cerevisiae deletion strains, locus YPL051W, strain arl3, stronger effect = lower value",0.989
same,normalized growth,"S. cerevisiae deletion strains, locus YPL055C, strain LGE1, stronger effect = lower value",0.89
same,normalized growth,"S. cerevisiae deletion strains, locus YPL078C, strain atp4, stronger effect = lower value",1.02
same,normalized growth,"S. cerevisiae deletion strains, locus YPL106C, strain sse1, stronger effect = lower value",0.913
same,normalized growth,"S. cerevisiae deletion strains, locus YPL240C, strain hsp82, stronger effect = lower value",0.97
same,normalized growth,"S. cerevisiae deletion strains, locus YPL256C, strain CLN2, stronger effect = lower value",0.855
same,normalized growth,"S. cerevisiae deletion strains, locus YPR119W, strain clb2, stronger effect = lower value",0.925 (active)
same,normalized growth,"S. cerevisiae deletion strains, locus YPR141C, strain kar3, stronger effect = lower value",0.886 (active)
same,normalized growth,"S. cerevisiae deletion strains, locus YPR163C, strain tif3, stronger effect = lower value",0.781 (active)
same,normalized growth,"S. cerevisiae deletion strains, locus YPR167C, strain met16, stronger effect = lower value",0.864 (active)
same,normalized growth,"S. cerevisiae deletion strains, strain wtn01, stronger effect = lower value",0.795 (active)
same,normalized growth,"S. cerevisiae strains, strain wild type, stronger effect = lower value",0.854 (active)
